Screens as filed in PubChem.
KDM4E inh: blocks human JMJD2E demethylase activity. B2RXH2. JMJD2E catalytic domain, FDH-coupled NADH fluorescence (FDH is formaldehyde dehydrogenase). Potency, µM (series often up to 57.1 µM), inactives show top-dose activity change, negative = inhibition, usual class: inhibitors. 230,000 compounds, 1.6% hits;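 note: 0% = wells with enzyme and -100% = buffer wells without enzyme; nearly all actives have a fitted effect of over 50% in size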
Target sequence (B2RXH2 1-337 limits assumed): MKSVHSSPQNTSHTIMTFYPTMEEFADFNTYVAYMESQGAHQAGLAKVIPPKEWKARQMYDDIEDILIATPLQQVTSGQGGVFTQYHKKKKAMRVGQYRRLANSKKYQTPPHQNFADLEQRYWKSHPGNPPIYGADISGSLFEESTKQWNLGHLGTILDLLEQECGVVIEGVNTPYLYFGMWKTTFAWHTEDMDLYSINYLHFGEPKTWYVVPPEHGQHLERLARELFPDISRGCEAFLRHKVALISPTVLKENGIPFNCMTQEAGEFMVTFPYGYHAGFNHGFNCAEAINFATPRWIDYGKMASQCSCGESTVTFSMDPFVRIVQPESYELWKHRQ
Tau FP inhib: tau fibrillization inhibition (FP); P10636; K18 P301L tau heparin fibrillization, Alexa594 FP, 6 h; Potency, µM (highest dose often 57.7 µM), inactives show top-dose activity, negative = inhibition, most hits filed as inhibitors; 280,000 compounds, 0.39% hits; AID 1468; active = well fitted curve in the direction sought with a large enough effect; inconclusive = small, poorly fitted or top-dose-only effect, or another doubt; inactive = no such curve, though single readings can be large; an effect the other way counts as inactive or inconclusive; note: nearly all actives have a fitted effect of over 55% in size
Target sequence (P10636 561-689 P618L limits assumed): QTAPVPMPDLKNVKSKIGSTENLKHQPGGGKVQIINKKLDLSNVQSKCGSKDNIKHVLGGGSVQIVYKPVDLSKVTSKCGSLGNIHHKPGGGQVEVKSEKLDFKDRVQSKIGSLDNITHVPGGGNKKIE
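FP of Alexa 594-tau after heparin (20 uM) induction. Substrate: human K18 P301L, 15 uM unlabeled, 0.24 uM labeled. Buffer 100 mM sodium acetate pH 7. 6 hr, 37 C.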
Tau ThT inhib: tau fibrillization inhibition (ThT binding). P10636. recombinant tau K18 P301L, heparin-induced fibrillization, ThT fluorescence. Potency, µM (top dose mostly 57.4 µM), for the others: top-dose activity, negative = inhibition, actives largely listed as inhibitors. 270,000 compounds, 2.1% hits; active = well fitted curve in the direction sought with a large enough effect; inconclusive = small, poorly fitted or top-dose-only effect, or another doubt; inactive = no such curve, though single readings can be large; an effect the other way counts as inactive or inconclusive; note: nearly all actives have a fitted effect of over 55% in size
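Recombinant human tau K18 fragment […] carrying P301L, 15 uM unlabeled plus 0.24 uM Alexa 594-labeled, was fibrillized with 20 uM heparin in 100 mM sodium acetate pH 7 for 6 hr at 37 C; 30 uM ThT fluorescence read after 1 hr.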
ALDH1A1 inh: inhibitors of human aldehyde dehydrogenase 1A1 | 220,000 compounds, 7.3% hits | Purified ALDH1A1, NADH fluorescence, propionaldehyde substrate | AID 1030 | P00352 | Potency, µM (series often up to 75.3 µM), for the others: top-dose activity, negative = inhibition, actives largely listed as inhibitors;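 note: plate controls were no enzyme wells and a reference inhibitor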
Tau fluor counter: counter-screen for tau fibril formation inhibitors. tau K18 P301L (four-repeat tau fragment) Alexa594 fluorescence, heparin fibrillization. Potency, µM (highest dose often 57.7 µM), for inactives: at the top dose activity change, negative = decrease. 280,000 compounds, 0.93% hits; active = well fitted curve in the direction sought with a large enough effect; inconclusive = small, poorly fitted or top-dose-only effect, or another doubt; inactive = no such curve, though single readings can be large; an effect the other way counts as inactive or inconclusive; note: nearly all actives have a fitted effect of over 55% in size
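Human K18 P301L tau (15 uM unlabeled plus 0.24 uM Alexa 594-labeled, final) in 100 mM sodium acetate pH 7 was mixed with compound and 20 uM heparin and incubated 6 hr at 37 C.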
HPGD block: HPGD (human) dehydrogenase inhibition | P15428 | purified HPGD, NADH fluorescence kinetic, PGE2 substrate | Potency, µM, inactives show top-dose activity change, negative = inhibition, most hits filed as inhibitors | 150,000 compounds, 4.3% hits | AID 894
Target sequence (P15428 whole entry, looked up): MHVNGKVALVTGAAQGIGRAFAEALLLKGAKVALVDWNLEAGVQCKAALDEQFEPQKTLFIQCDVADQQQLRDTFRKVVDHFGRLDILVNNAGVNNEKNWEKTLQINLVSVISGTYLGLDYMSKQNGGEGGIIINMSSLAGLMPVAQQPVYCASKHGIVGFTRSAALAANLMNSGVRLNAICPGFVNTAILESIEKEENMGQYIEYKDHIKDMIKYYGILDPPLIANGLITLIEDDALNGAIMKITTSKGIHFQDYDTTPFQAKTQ
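NADH formation kinetics: reaction with 30 uM PGE2 and 1 mM NAD+ (final), 20 nM enzyme, Tris-HCl pH 8 with Tween 20, after 15 min compound preincubation at room temperature. Fluorescence change, last versus first of five reads.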
Active calls of the source: *; ? = inconclusive; nt = no result shown; ! = not active in a repeat; [ ] = another dose, or the depositor's remark. Rows were chosen to be rich in hits. Some 9.9% of all compounds tested hit in one or more screens of this group. Unless noted, calls come from the whole dose curve; as a rule, active = well fitted inhibition curve with a large enough effect (not every such curve was filed as active); inconclusive = small, poorly fitted or top-dose-only effect, or another doubt; inactive = no such curve, though single readings can be large or run the other way. Unless noted, % is set by controls: 0 for no effect and ±100 for the full control effect; potency is the fitted concentration of half-maximal effect.

SMILES | KDM4E inh | Tau FP inhib | Tau ThT inhib | ALDH1A1 inh | Tau fluor counter | HPGD block
COc1ccc(-n2cnnc2SCC(=O)NC2CCCc3ccccc32)cc1 (stereo unspecified) | -2.1% | 8.0% | 5.9% | 5.3% | 12.2% | -3.7%
COc1ccc(NC(=O)Cn2nnnc2-c2ccccc2F)c(C)c1 | nt | -6.1% | -0.5% | nt | 5.0% | nt
CC(C)c1ccc(S(=O)(=O)N2CCN(C(=O)c3cccc(F)c3)CC2)cc1 | 3.6% | 3.8% | -4.6% | ? | -3.5% | -8.7%
C(=C/c1nccc2c1[nH]c1ccccc12)/c1ccc2c(c1)OCO2 | ? | 6.6% | ? | ? | 7.08µM*[quencher] | nt
CCc1ccc(C2CC(=O)c3c([nH]c(C(=O)OCCOc4ccccc4)c3C)C2)cc1 (stereo unspecified) | nt | -6.5% | 3.0% | nt | -4.7% | nt
CC(C)(C)OC(=O)NCC(=O)Oc1cc2oc(=O)cc(-c3ccccc3)c2cc1Cl | ? | 3.8% | -16.7% | 25.1µM* | -20.5% | ?
COc1ccc(N2C(=O)CCC(C(=O)Nc3cccc(C)n3)C2c2ccc(OC)c(OC)c2)cc1 (stereo unspecified) | 4.7% | -5.8% | -15.4% | 22.4µM* | -8.9% | -4.2%
O=C(c1ccccc1)N1CCN(C(=O)c2ccc([N+](=O)[O-])cc2)CC1 | 7.4% | 3.2% | 1.7% | 1.5% | -2.1% | -7.8%
Nc1ccccc1N=Cc1ccc(-c2cccc(Cl)c2)o1 | ? | -8.1% | ? | ? | ? | nt
CCOC(=O)N1CCN(C(=O)CN(c2cccc(Cl)c2)S(=O)(=O)c2ccccc2)CC1 | nt | -6.3% | -0.5% | nt | -9.9% | nt
CN(C)c1nc(N)nc(CSc2n[nH]c(-c3ccccc3)n2)n1 | 7.3% | -6.2% | -6.9% | 8.7% | 1.6% | 3.98µM*
CC(=O)c1nn(-c2ccc(OC(F)(F)F)cc2)nc1Nc1ccc(Cl)cc1 | nt | -9.9% | -0.2% | nt | -1.1% | nt
O=C1CC(c2ccccc2)Oc2ccccc21 (stereo unspecified) | ? | 2.4% | -3.9% | -3.1% | -3.8% | -16.9%
COc1ccc(N/C=C/c2nc(SC)nnc2C)cc1 | -14.6% | 8.3% | 3.16µM* | -14.7% | -16.9% | nt
Cc1[nH]c2ccccc2c1C(=O)COC(=O)c1c(-c2c(F)cccc2Cl)noc1C | -6.9% | 14.1µM* | 8.7% | 6.5% | ? | -7.5%
NNC(=O)c1ccc(COc2ccccc2)cc1 | 7.0% | ? | ? | 2.24µM* | -12.3% | -19.3%
COc1ccc(C2=CC3=C(Br)C(=O)C(C)(OC(=O)c4cccs4)C(=O)C3=CO2)cc1 (stereo unspecified) | 5.2% | -0.4% | -21.6% | -3.1% | -5.7% | -7.1%
Cc1ccc(NC(=O)Nc2ccc3c(c2)N(C)C(=O)CS3)cc1C | -3.4% | 1.9% | 8.0% | -11.9% | 0.6% | -9.8%
Cc1nc(NC2CCCCC2)c2nc(-c3ccccc3)n(CCN(C)C)c2n1 | ? | -2.9% | -12.6% | ? | -10.2% | ?
COc1cc(CN2CCCC(C(=O)c3ccc4c5c(cccc35)CC4)C2)cc(OC)c1O (stereo unspecified) | -24.3% | ? | 28.2µM* | ? | ? | nt
CCC(C)[C@H]1CN=C(N)N1CCc1cc(C(F)(F)F)cc(C(F)(F)F)c1 (stereo partly specified) | 10.0% | -0.4% | -2.9% | nt | 1.3% | nt
S=C(NCc1ccco1)NCC1CCCO1 (stereo unspecified) | 9.4% | 7.5% | 3.3% | -10.2% | 12.5% | nt
O=C(O)COc1ccc2c(c1)CCCC2 | 0.2% | 1.1% | -0.6% | 2.2% | -5.7% | -8.5%
O=C(Nc1nc(-c2ccccc2)cs1)c1ccccc1NS(=O)(=O)c1ccc(F)cc1 | ? | ? | 14.1µM* | ? | ? | ?
O=C(O)CC1(CC(=O)NCc2cc(F)cc3c2OCOC3)CCCCC1 | 9.3% | -0.5% | 4.1% | 10µM* | 11.3% | nt
SMILES | KDM4E inh | Tau FP inhib | Tau ThT inhib | ALDH1A1 inh | Tau fluor counter | HPGD block
NC(=O)c1c(NC(=O)C2CCCO2)sc2c1CCCC2 (stereo unspecified) | -2.7% | -1.4% | 2.8% | ? | 10.5% | 8.91µM*
CCCCC1CN2C(CCC(C)C2c2ccc(Br)cc2)C(=O)O1 (stereo unspecified) | nt | -1.0%[11.6 µM] | -2.4%[11.5 µM] | ? | -2.9%[11.6 µM] | nt
Clc1cccc(-c2nn3c(Cn4cnc5ccccc54)nnc3s2)c1 | -2.0% | 2.5% | -4.4% | 10µM* | -2.1% | 25.1µM*
CN(c1ccc(C(=O)NCCSCc2c(F)cccc2Cl)cc1)S(C)(=O)=O | -4.8% | 3.0% | 3.1% | ? | -2.2% | nt
COc1ccc(Nc2oc(COc3ccccc3OC)nc2C#N)cc1 | 3.2% | 7.3% | ? | 1.6% | ? | 14.1µM*
Cc1csc(NC(=O)c2cn3ccccc3n2)n1 | 63.4% | 0.3% | 2.4% | ? | 1.5% | nt
Cc1nc2nc(Cc3ccccc3)nn2c(C)c1Cl | 1.5% | -11.5% | -0.1% | 14.1µM* | -5.0% | -16.6%
O=C(N/N=C/c1ccc2c(c1)OCO2)C1COc2ccccc2O1 (stereo unspecified) | -25.8% | -4.2% | ? | ? | -13.9% | -18.0%
c1ccc(CCN(Cc2ccccc2)C2CCN(C3CCCC3)CC2)cc1 | 3.8% | 1.4% | 2.4% | 39.8µM* | -0.8% | nt
COCCCn1c(=S)[nH]c2sc3c(c2c1=O)CCCS3 | -21.9% | -8.9% | ? | 25.1µM* | -24.9% | nt
CCOC(=O)CN1C(=O)S/C(=C/c2ccc3c(c2)n(C)c(=O)n3C)C1=O | 7.0% | -6.8% | -18.6% | ? | -10.2% | -19.5%
O=C(CCCCCN1C(=O)c2ccccc2C1=O)Nc1ccc2c(c1)OCCO2 | -8.0% | 6.7% | ? | 28.2µM* | -21.2% | -11.6%
O=C(Oc1cccnc1)c1ccc([N+](=O)[O-])cc1 | 2.7% | 11.6% | ? | 18.1% | 8.91µM*[quencher] | -6.0%
COc1ccc2c(c1)c(C(=O)N/N=C/c1ccc(O)c(O)c1)c(C)n2C | 14.1µM* | 4.6% | ? | -14.1% | -7.3% | ?
CCC(=O)Nc1nnc(S(=O)(=O)N2CCc3ccccc32)s1 | nt | -9.5% | 17.8µM* | nt | -29.7% | nt
CCC(C)Nc1ccc(NC(C)CC)cc1 (stereo unspecified) | nt | nt | nt | 8.91µM* | nt | -12.8%
Nc1nnc(CC(=O)N/N=C\c2cc([N+](=O)[O-])ccc2O)s1 | 14.1µM* | -3.5% | ? | -8.2% | -12.6% | -29.4%
CC1(OC(=O)C2CCCC2)C(=O)C=C2C=C(c3ccsc3)N(CCc3c[nH]c4ccccc34)C=C2C1=O (stereo unspecified) | ? | ? | 4.47µM*! | ? | -0.5%[11.6 µM] | -9.3%
Fc1ccccc1Nc1nc2c(s1)CCc1ccccc1-2 | 3.4% | 1.7% | -8.1% | 5.0% | -8.8% | 22.4µM*
CC(=O)Nc1cccc(NC(=O)Nc2ccc(C(C)=O)cc2)c1 | 1.0% | 0.8% | 7.8% | 15.9% | 3.5% | -5.1%
Cc1ccc(CCNC(=O)c2sc3nc4n(c(=O)c3c2C)CCCC4)cc1 | nt | -6.0% | -1.4% | nt | -16.1% | nt
COC(=O)C1=COC(C)C2CN3CCc4c([nH]c5ccccc45)C3CC12 (stereo unspecified) | 2.0% | -7.9% | -11.0% | 9.0% | -23.9% | nt
